Test results as given in PubChem BioAssay AID1508600 (Functional Genomics Laboratory (NCATS/FGL), 2020).
In all, about 53,000 sequences went through this assay and about 3,700 (7%) were called active. This is one part of a sample in which actives are shown more often than they occur. Values without a mark were called inactive.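 Rule for the calls: active = gene knockdowns whose robust z-score for IL-1 alpha signal is at least 2 or at most -2, so actives lie on both sides; inactive = the rest.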

Assay: Components of the Cytosolic LPS Sensing Pathway: Gene Identification via Genome-wide siRNA Screen;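 note: robust z of the log signal after scaling to non-targeting control siRNA wells of the plate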
Settings: RAW264.7 macrophages, IL-1a HTRF, actives lie on both sides, screened at 100 nM (by protocol), cells primed 5 h with Pam3CSK4 first
Outline: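 Using IL-1a HTRF as read-out, the screen measured release from RAW264.7 cells after 48h siRNA knockdown (100 nM), 5 h Pam3CSK4 priming and 24 h cytosolic LipidA. Values were expressed relative to negative-control wells as robust z-scores.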
For CCCAGCAGAAUAACUGCCATT against Pantr1, the z-score was 2.55 (active).
GCAAAAGCUAAUAAACUUGTT against Acox2 gave a z-score of 0.921.
GGCAUACCCAAAAAUAGAATT against Eif1a showed a z-score of 0.139.
GGAAAUCGAUUCUCAUGAUTT against St6gal2 gave a z-score of 0.00146.
Work on “GGGCAGUCUGAUAGAGGAUTT against Adam30” yielded a z-score of -0.632.
In the case of GAUUGGAACUUGUGGAUCUTT against Defb8, the z-score is reported as 0.424.
Sequence GAGUGUCCGAUAGACCGUUTT against Rbm4 has a z-score of -0.429.
Sequence GCUCUAUGAGAGUAUAUUATT against Tamm41 has a z-score of -0.495.
In the case of CCCAACAAUGCUGCACAUGTT against H1f8, the z-score is reported as 0.157.
With GGAUGCCUUGAAGAAAUUATT against Olfr1044 the z-score was 1.34.
For CGGUCUUUAUUACAUAAUCTT against Ptpro, the z-score was -0.757.
Work on GCUGCUAUGACCUAUGGCATT against Sptlc2 yielded a z-score of -0.543.
GGCAUUCAAAAGGUAAAAUTT against Grid2 gave a z-score of -0.515.
In the case of GGCAGAUAAAGAUGGAGCATT against Ndp, the z-score is reported as 3.69 (active).
“GGCCGUGUUAAGGAAUCUGTT against Cidea” gave a z-score of 0.653.
With GGGACUUCCUUAUUGGAACTT against A830019P07Rik the z-score was 1.23.
For GCUAGGAGCUAGGAAUCCGTT against Pdzd3, the z-score was -0.682.
GCAUCCUACUUCUCAACUUTT against Ceacam12 gave a z-score of 0.328.
For GGCGAGAAGGAAAUGUACATT against Arpc3, the z-score was 2.62 (active).
GCCCAUGUUUGUGAGGGUUTT against Fem1al gave a z-score of -0.0893.
With GCCACUCAUAUUGAUCCAUTT against Prss34 the z-score was -2.31 (active).
GGUUAAAAACAACUGAAAGTT against 9630028B13Rik showed a z-score of -1.04.
In the case of GCUAGCCAUGGUUACCCACTT against Slc39a3, the z-score is reported as -0.818.
CGAAGUGAAAAGUAUGACCTT against Lrrc72 showed a z-score of -0.083.
With GCCCAGAUCAAUUUGAGCGTT against Grhl2 the z-score was -0.674.
In the case of GGCUUCCUUCAGUGAGAAUTT against 1810065E05Rik, the z-score is reported as -2.02 (active).
For GGCCGGUUAGCUAAUCAGATT against Armc10, the z-score was 2.03 (active).
With GGACAAUGAGAUUCUUCUCTT against Mptx1 the z-score was -1.58.
GGAAUCUUUAUCCACAUUCTT against Chst15 gave a z-score of 0.943.
In the case of CCAUAUGUCCUGUUUAAGATT against Grik2, the z-score is reported as 0.304.
For GCCGGCUGUAUUCAGUACGTT against Hoxc9, the z-score was 3.06 (active).
Sequence CGGCCUAACAGCCAGACUUTT against 1700013G24Rik has a z-score of 0.9.
In the case of GGCAGAUAUUUAGAUGAUGTT against Pdyn, the z-score is reported as -0.932.
GGGAAGGACUGUAAGAAAATT against Dipk1a gave a z-score of -0.252.
Sequence CGAGGUGCUAAUCUGGCCUTT against Dctpp1 has a z-score of 0.241.
In the case of CCCGACCUCAACAUUUGUATT against Bmp2k, the z-score is reported as -0.265.
In the case of GCCUUUACACUAAUGAUAATT against Cilp, the z-score is reported as 0.455.
In the case of GCACCUAGUUAAUGCUGCCTT against C2cd2, the z-score is reported as -2.15 (active).
With GCCGUUCUGCUAUCACAACTT against Scrn2 the z-score was -0.531.
GGGAGACUUGUCAUGCACATT against Slc45a2 gave a z-score of 0.728.
GGCUUCUUUAUGUUUCCUUTT against Usp48 showed a z-score of -1.46.
In the case of CCUAGAUUAAAUACUCGGATT against Saxo2, the z-score is reported as 1.45.
In the case of GCCACGUCUGAACACUUCATT against Vamp8, the z-score is reported as 0.873.
With GGGUCUGAUCACUUAUAUUTT against Lysmd3 the z-score was 2.02 (active).
In the case of CCAUCUUGGAGAUCCUGAUTT against Kat5, the z-score is reported as -2.46 (active).
GCAGUAAGCUUUUGCUAAATT against Zfp334 showed a z-score of 1.26.
GGUCACUAUCUCUGAUUUCTT against Bpifb2 showed a z-score of -1.38.
GCUGCUUUAGCUUAGUUUUTT against Vwa7 showed a z-score of 0.457.
For GCUACGUUUUUUACCUCCATT against Bak1, the z-score was 0.0106.
In the case of AUACGAUUUUUGUACUGCUTT against Defa4, the z-score is reported as 0.305.
In the case of GCCAGUUUCCAGUCCUUGUTT against Dppa5a, the z-score is reported as -0.2.
GCAGUAACCUUCUAACAAATT against Foxn2 gave a z-score of -0.367.
For CGACAGAGGAAGGUAUUGGTT against Gcsh, the z-score was -2.95 (active).
Work on CCUAAACUCAGUGCCUCAGTT against Mrps36 yielded a z-score of 0.579.
GGUUCUGGAAGUGAAGGUGTT against Prg2 showed a z-score of -0.00973.
For GGAGUGAAGGUUCAGAUCCTT against Asic2, the z-score was 3.1 (active).
In the case of GCCUAAGAAAUUAGUGAAUTT against Rflna, the z-score is reported as 0.204.
Sequence GGUAGAGACCGCAUAGAAATT against Aqp8 has a z-score of 2.
Sequence GCGGUUUUGUGUCAGGGACTT against 4833408A19Rik has a z-score of -0.682.
Sequence CCAACAUCUCUGUAUACUGTT against Olfr8 has a z-score of 0.178.
In the case of GGGUUAAAGCGGUUUACUUTT against Kcng3, the z-score is reported as 2.72 (active).
In the case of GGUGACAGAGAUUUUCGAATT against Tbc1d22a, the z-score is reported as 0.931.
In the case of CGACACCUAAGUUCAGCACTT against Mief2, the z-score is reported as -1.91.
With GGCAACUGCCUUUACCAUATT against Tceanc2 the z-score was 1.67.
CCACCUGUCGAGAUGUCGUTT against Ppp1r13b gave a z-score of 1.1.
With GCCUAAAAAAUCUCUGUGATT against Zswim3 the z-score was -2.77 (active).
In the case of GGAGCUUAGAGGAACGAAUTT against Cyp2j9, the z-score is reported as 1.4.
GGGAUGAGUUCUUGUAAAUTT against Unc50 showed a z-score of -1.32.
Sequence GGAUAUCCUUACAAGGACCTT against Tmco3 has a z-score of -0.646.
For GGAUGGGAAGACUACCCGATT against Camta2, the z-score was -2.62 (active).
Work on GUUACUGCGUGGACUGUGUTT against C730034F03Rik yielded a z-score of -0.0785.
For GCUCAAAACAAUCCACGCCTT against 1700006J14Rik, the z-score was -0.47.
Work on GGGAAAAAUGGACUAGCAUTT against Ahctf1 yielded a z-score of 0.888.
For GGUGAAGGUGCCUUCCAAATT against Il27ra, the z-score was 2.91 (active).
For CGCUCUGUUAAUGCAGGAUTT against Papss1, the z-score was 3.22 (active).
Sequence CCGUUUUUGUGGUUCAGUGTT against Plxdc1 has a z-score of 0.0355.
With CCACACUUAGUCAUUUUCUTT against Paral1 the z-score was -2.06 (active).
Work on GGACUUCUUAACCGCCCUGTT against Sirt5 yielded a z-score of 0.355.
For GGUCCAUAACUUGUGUGCUTT against 3300002I08Rik, the z-score was -0.462.
For GGAACAACUUUCAUCUCACTT against Anxa10, the z-score was 1.34.
Work on GGAUGAUGAAGUCAAAUUUTT against Slc26a5 yielded a z-score of 0.0656.
In the case of GGUACGUGAGAGAAUUCUGTT against Trem2, the z-score is reported as 3.14 (active).
Work on GGUGGAACAACUGUUUCAATT against Dyrk3 yielded a z-score of 0.541.
For GGCUGUCAAGAAGCACAUCTT against Inhba, the z-score was 1.08.
Work on GGGUGUGCUUCAUAUCAAATT against 2210407C18Rik yielded a z-score of 0.812.
Sequence CCUCAAGGAACUGAAUGCCTT against Olfr1320 has a z-score of 0.0261.
Sequence GGUAACUUCAUGUGCAGCATT against Ldlrad3 has a z-score of -1.71.
In the case of GCAGGGAUCUGCUAAGCUATT against Hey1, the z-score is reported as -0.953.
In the case of CCUGGAAUCUGUCCCUCAUTT against Olfr262, the z-score is reported as -0.161.
CCAACUUCGAUGCUGAGAGTT against Anxa2 showed a z-score of -1.8.
With GGUUCUACCUCAAGAUGUUTT against Srd5a2 the z-score was 0.0188.
In the case of GGUUUUAUUAACUCUGUGATT against Olfr1013, the z-score is reported as 0.453.
Sequence GGAAAAGCAUUUUCAACGUTT against Lhfpl2 has a z-score of -1.41.
For GCAGAAGUUAAGAUGCAUATT against Usf1, the z-score was 2.02 (active).
In the case of GGCAAGGAUUUUUCUACCUTT against Tslp, the z-score is reported as -0.555.
For GGAUGUGCUGACCUUACAGTT against Gaa, the z-score was 2.35 (active).
For CCACCUAUUACAUGAUCUUTT against Rnf32, the z-score was -0.23.
GCUAGGUAUACAGCCAAAGTT against Spryd4 gave a z-score of -0.699.
Sequence “GGGUGCCUAGCAGAUGAACTT against Sp110” has a z-score of -0.912.
CCUCACAAUAUCUUUAGAATT against Cep162 showed a z-score of -0.0322.
For AGACCUUGAGAACAUUCUUTT against Nkx2-6, the z-score was 0.925.
Work on GCCUAGAAAGUCUGAAUAATT against Ifng yielded a z-score of 0.203.
GGUUUGCCUGUGCUGAUAUTT against Olfr549 gave a z-score of -0.617.
GCAUCAUAAUGGGAUGCUGTT against Qrfp showed a z-score of -0.313.
Sequence CCUUCAACUAUGGCAAAUATT against Cacul1 has a z-score of -0.241.
For GCAACGGAGGGUCAUUUCATT against Wipf2, the z-score was 2.54 (active).
With GGAUCUUCUACACAGUAAATT against Ppp2r3d the z-score was -0.0431.
Sequence GCUGCCACUGGACACAUAATT against 4930591A17Rik has a z-score of -0.0198.
